Screens as filed in PubChem BioAssay.
Most compounds without a hit are left out; they make up all but 5.4% or so of the library.
HSF1 activator = increases HSF-1 driven luciferase reporter signal; NIH3T3-HGL HSF-1 luciferase reporter, MG132, 8 h; 100% = twice DMSO control signal; activation, % at 9 µM; hit rate 1.7% among 300,000; AID 504408;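 active = mean replicate activation of at least 50% with a set share of replicates each reaching 50%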;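 also: 0% = median of the neutral control wells and 100% = twice that signal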
GAA850 FXN act = frataxin GAA850 promoter activation; HEK293 lucGAA850 FXN promoter luciferase reporter, 24 h; percent of 10 µM SAHA response; activation, % at 6 µM; hit rate 0.56% among 360,000; AID 540364;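 active = activation above the average of all compounds screened plus 3 SD, cutoff fixed separately per campaign, cut at about 7.5% in these data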;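 also: 0% = DMSO wells and 100% = 10 µM SAHA wells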
AHR activator = activates the human aryl hydrocarbon receptor; P35869; AHR-responsive luciferase reporter cells, luminescence; activation, % at 5 µM; hit rate 2.5% among 320,000; in the data active = activation above about 47%;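 also: 0% = vehicle wells and 100% = reference agonist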
DAX1 inh = inhibitors of human orphan nuclear receptor DAX1 (NR0B1) | P51843 | HEK293 Gal4-DAX1 luciferase reporter, luminescence | inhibition, % at 6.75 µM | hit rate 0.99% among 340,000 | AID 504766;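 active = inhibition above the mean over all tested compounds plus 3 SD, cut at about 4.2% in these data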;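 also: 0% = DAX1-transfected cells with DMSO and 100% = empty-vector control cells with DMSO; inhibition shows as a rise in luminescence from relieved DAX1 repression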
Target sequence (P51843 207-470 limits assumed): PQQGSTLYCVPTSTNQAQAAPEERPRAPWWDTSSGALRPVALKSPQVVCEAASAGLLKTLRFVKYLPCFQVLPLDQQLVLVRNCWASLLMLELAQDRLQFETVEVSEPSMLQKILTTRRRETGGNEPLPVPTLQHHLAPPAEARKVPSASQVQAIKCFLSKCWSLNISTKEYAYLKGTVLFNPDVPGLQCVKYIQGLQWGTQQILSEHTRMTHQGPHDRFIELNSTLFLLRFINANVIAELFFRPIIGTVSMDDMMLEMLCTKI
HSF1 inh = HSF1 inhibition. NIH3T3-HGL HSE-luciferase, MG132-induced, luminescence 8 h; stronger effect = lower value. activity change, negative = inhibition, % at 7.5 µM (by protocol). hit rate 0.77% among 300,000;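 active = more than half of replicate wells show activity change below -50%, luminescence cut by over half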;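 also: luciferase reports HSF-1 transcriptional activity via heat shock element; 0% = median of DMSO wells and -100% = zero luminescence signal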
GAA30 FXN cntr = GAA30 FXN promoter activation counter-screen; shares compounds with GAA850 FXN act; HEK293 lucGAA30 FXN promoter luciferase, 24 h; DMSO = 0%, 5 µM ipriflavone = 100%; activation, % at 6 µM; hit rate 66% among 1,900;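 active = mean activation above the mean of solvent-only control wells plus 3 SD, cut at about 22% in these data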;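 also: counterscreen of GAA850 promoter hits where activity marks nonselective or luminescence artifacts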
GAA850 confirm = GAA850 FXN promoter activation confirmation. shares compounds with GAA850 FXN act. HEK293 lucGAA850 FXN promoter luciferase reporter, 24 h; 100% = activation by SAHA. activation, % at 6 µM. hit rate 86% among 1,900. AID 588351;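 active = mean activation above a set limit taken from the primary screen, cut at about 8% in these data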;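 also: 0% = DMSO wells and 100% = 10 µM SAHA wells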
An asterisk follows results filed as active; / = no result shown.

SMILES	HSF1 activator	GAA850 FXN act	AHR activator	DAX1 inh	HSF1 inh	GAA30 FXN cntr	GAA850 confirm
Cc1ccc(/C=N\Nc2cn[nH]c(=O)c2Cl)cc1	26	11*	2	2	13	104*	32*
COc1ccccc1NS(=O)(=O)c1cc(NC(=O)/C=C/c2cccs2)ccc1N1CCOCC1	20	9.9*	31	0	16	-9	6
O=C(/C=C/c1ccc(O)c(O)c1)OCCc1ccccc1	46	16*	11	-2	46	31*	23*
O=C(O)c1cccc(Br)c1	/	0	/	1	/	/	/
CC(C)c1nc2sc3c(NCc4ccco4)ncnc3c2c2c1COC(C)(C)C2	6	8.1*	-5	1	12	10	8.0*
O=C(Cn1cc(SCc2ccccc2Cl)c2ccccc21)N1CCOCC1	44	9.9*	17	-1	29	133*	43*
O=C(/C=C/c1cccc([N+](=O)[O-])c1)c1ccco1	29	2	0	0	5	/	/
O=C(CN(c1ccc(Br)cc1)S(=O)(=O)c1ccc(Cl)c([N+](=O)[O-])c1)NCC1CCCO1 (stereo unspecified)	/	-3	/	1	/	/	/
C[C@@]12C(=O)N(CCO)CC(=O)N1[C@H](/C=C/c1ccccc1)[C@@H]1C(=O)N(c3ccccc3)C(=O)[C@@H]12	-18	-1	-2	1	-6	/	/
O=C1[C@H]2[C@@H](c3ccc(Cl)cc3)N3C(=O)N(c4cccc(Cl)c4)C(=O)[C@@]3(Cc3ccc(Cl)cc3)[C@H]2C(=O)N1C1CCCCC1	37	9.6*	3	1	12	23*	10*
Nc1nc(N)nc(-c2cc(F)ccc2O)n1	/	12*	25	-1	/	67*	42*
CCOCCCn1c(SCc2nc3ccccc3s2)nc2ccccc2c1=O	-4	-2	31	1	-8	/	/
O=c1c2cccc(Cl)c2nc2n1Cc1ccccc1-2	18	1	21	2	13	/	/
COc1ccc(C(F)(F)F)cc1NC(=O)c1nc2nc(C)cc(C(F)F)n2n1	17	-2	16	0	-1	/	/
Cc1cc(-c2nnco2)c(C)n1-c1ccc(F)cc1	-4	7.7*	0	1	2	53*	22*
O=C(Cn1ncc(Cl)c(Cl)c1=O)N1CCOCC1	15	9.3*	2	/	24	11	7
O=S(=O)(c1cccs1)N1CCN(c2ccccc2F)CC1	-7	7.7*	0	-2	-1	12	7
COCCn1c(SCc2nc3ccccc3s2)nc2ccccc21	77*	8.4*	31	1	41	99*	31*
CCOC(=O)c1n[nH]c2ccccc12	-5	0	2	0	2	/	/
O=C(COc1ccc(Cl)cc1Cl)OCn1nnc2ccccc2c1=O	-8	2	4	0	10	/	/
O=C(c1ccc2c(=O)n(Cc3ccccc3Cl)c(=S)[nH]c2c1)N1CCOCC1	18	-2	0	1	9	/	/
O=C(N/N=C/c1ccc(OC2CSC2)cc1)c1ccccc1	28	8.1*	3	2	13	84*	47*
CCn1c(=O)c2c(nc(SCC(=O)NC3CCCC3)n2C)n(C)c1=O	-18	0	-1	0	-8	/	/
CCCS(=O)(=O)NC(=O)C1(C)CCCN(C(=O)c2cc(-c3cccs3)oc2C)C1 (stereo unspecified)	/	1	/	/	/	/	/
O=C(Nc1ccc(C(F)(F)F)cc1)c1cc(S(=O)(=O)NCC2COc3ccccc3O2)ccc1F (stereo unspecified)	5	0	6	-1	1	/	/
O=C1N/C(=N/O)S/C1=C/c1cccc([N+](=O)[O-])c1	/	1	3	1	/	/	/
O=C(Nc1ccccc1C(=O)Nc1ccccc1)c1ccccc1Br	9	-1	2	0	-1	/	/
